This is a sample that favours compounds with a hit; in the whole collection about 21% have one here.
NS1 function inh – blocks influenza NS1 protein function | Potency, µM (doses to about 46.1 µM), for the others: top-dose activity, positive = more growth | hit rate 0.4% among 270,000 | AID 2326; calls by dose curve; also: potency is read from the fitted curve at half-maximal effect; actives are rising curves; nearly all actives have a fitted effect of over 50% in size
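A cell-based growth assay was used: compounds that relieve NS1-induced slow growth of budding yeast raise OD600. Assay medium was yeast nitrogen base with ammonium sulphate and -URA supplement, pH 6.0, with 2% galactose.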
Giardia FBPA inh – blocks Giardia fructose-bisphosphate aldolase activity; A8B2U2; purified Giardia FBPA; Potency, µM (highest dose often 59.6 µM), for the others: at the highest dose activity, negative = inhibition, most hits filed as inhibitors; hit rate 0.71% among 290,000; AID 2451; also: potency is read from the fitted curve at half-maximal effect; % is scaled to controls: 0 for no effect and ±100 for the full control effect; nearly all actives have a fitted effect of over 55% in size
Target sequence (A8B2U2 whole entry, looked up): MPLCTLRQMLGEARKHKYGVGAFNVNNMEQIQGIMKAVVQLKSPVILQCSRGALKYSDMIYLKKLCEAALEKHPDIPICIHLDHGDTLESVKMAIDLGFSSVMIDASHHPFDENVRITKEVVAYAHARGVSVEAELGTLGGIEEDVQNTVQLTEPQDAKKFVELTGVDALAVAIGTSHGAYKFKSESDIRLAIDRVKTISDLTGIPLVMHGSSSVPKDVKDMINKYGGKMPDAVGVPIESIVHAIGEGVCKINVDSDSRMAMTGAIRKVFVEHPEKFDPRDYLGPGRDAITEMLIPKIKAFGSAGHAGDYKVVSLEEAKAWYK
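40 nM FBPA preincubated 10 min at RT with compound (up to 57.5 uM final), then substrate plus GAPDH/TPI/NAD/arsenate coupling and diaphorase/resazurin added. Fluorescence read after 20 min at RT, 525/598 nm.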
CHX counter – counter-screen hit for Shiga toxin inhibitors, cycloheximide. cell reporter, cycloheximide protein synthesis inhibition counterscreen. max response, %. hit rate 12% among 300,000; in the data active = max response mostly above about 13%, no sharp cut-off; inactive = mostly below about 14%; also: read at 38.3 µM for the half of the compounds with a filed dose; 0% is about no effect
Shiga toxin inh – blocks Shiga toxin action in Vero cells; inhibition, % at 38.7 µM; hit rate 9.2% among 290,000; Vero cells, Shiga toxin protein synthesis inhibition reporter; in the data active = inhibition mostly above about 28%, no sharp cut-off; inactive = mostly below about 43%; also: 0% is about no effect
Pf growth 96h – P. falciparum growth inhibition at 96 hour, primary screen for plastid delayed-death inhibitors; P. falciparum luciferase reporter growth, 96 h; Potency, µM (highest dose often 28.7 µM), for the others: at the top dose activity change, negative = inhibition, hits mostly inhibitors; hit rate 6.9% among 320,000; AID 504834; also: potency is read from the fitted curve at half-maximal effect; % is scaled to controls: 0 for no effect and ±100 for the full control effect
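96 h incubation, 37 C, 5% CO2, of luciferase-reporter P. falciparum-infected RBCs (2% hematocrit, 0.05% parasitemia final) with test compounds; endpoint luminescence.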
Pf growth 48h – P. falciparum growth inhibition at 48 hours (one generation) | hit rate 5.9% among 310,000 | P. falciparum luciferase growth in erythrocytes, 48 h | AID 504832 | Potency, µM (doses to about 28.7 µM), for the others: at the top dose activity change, negative = inhibition, most hits filed as inhibitors; also: potency is read from the fitted curve at half-maximal effect; % is scaled to controls: 0 for no effect and ±100 for the full control effect
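Luminescence readout; reporter = integrated firefly luciferase in P. falciparum. RBC culture at 2% hematocrit, 0.1% parasitemia final, 37 C/5% CO2; decreased signal taken as growth inhibition.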
* = called active by the depositor; ? = inconclusive; . = no result given; + = active, no number. Unless noted, calls follow the shape of the dose curve; as a rule, active = well fitted curve in the direction sought with a large enough effect; inconclusive = small, poorly fitted or top-dose-only effect, or another doubt; inactive = no such curve, though single readings can be large; an effect the other way counts as inactive or inconclusive.

SMILES | NS1 function inh | Giardia FBPA inh | CHX counter | Shiga toxin inh | Pf growth 96h | Pf growth 48h
COc1ccccc1C(=O)NCCC(=O)Nc1cccc(S(=O)(=O)N2CCCC2)c1 | . | . | . | . | ? | 3.29µM*
COc1ccccc1-c1noc(-c2ccccc2C(=O)Nc2cccnc2)n1 | -3.8% | -9.0% | 8.6 | 22.2 | . | -20.6%
CC(C)Cn1c(CCNC(=O)c2ccco2)nc2ccccc21 | -10.0% | . | 31.4* | 116.6 | ? | 42.7%
Cc1ccc(Nc2nc(N)nc(CN3CCCCCC3)n2)cc1 | -1.9% | -2.3% | -1.1 | 10.1 | . | -8.0%
O=C(Oc1ccccc1C(=S)N1CCOCC1)c1cccc([N+](=O)[O-])c1 | -4.5% | 2.0% | -4.2 | -2.6 | -16.5% | 21.2%
c1ccc(NCC2OCc3ccccc3CO2)cc1 | 15.6% | 5.4% | 43.5* | 98.0* | 7.2% | 106.5%
C#CCOCCOCCOCCNc1nc(N2CCN(C(=O)[C@H]([C@@H](C)CC)n3cc(CCCCN)nn3)CC2)nc(N2CCN(C(=O)[C@H](CCCCN)n3cc(CC(C)O)nn3)CC2)n1 (some centres not stated) | . | . | . | . | 74.5% | -1.3%
COc1ccc(Br)cc1/C(C)=N/NC1=NCCN1 | -9.3% | 2.4% | -1.7 | -18.1 | . | 1.9%
Cc1ccc(-n2c([S-])c(C(=O)NC(C)c3ccccc3)[n+]3ccccc23)cc1 (configuration not stated) | . | -3.8% | 3.3 | -9.9 | ? | ?
O=C(CCCN1C(=O)/C(=C/c2ccccc2)SC1=S)N1CCOCC1 | 2.9% | . | 10.8 | 4.5 | 3.5% | ?
Cc1cccc(C(=O)Nc2ccc(S(=O)(=O)N3CCOCC3)cc2C)c1 | -3.8% | -0.3% | -0.3 | . | ? | -8.4%
CCOC(=O)CSc1nc2c(sc(=S)n2Cc2ccco2)c(=O)n1-c1ccc(F)cc1 | ? | -4.0% | -3.0 | -8.9 | 36.3% | 10.4µM*
CC(C)c1ccc(N=Nc2c(O)[nH]c(=O)[nH]c2=O)cc1 | 9.3% | -1.5% | 19.4 | 16.1 | 6.3% | 54.0%
COc1ccc(-c2nnc(-c3ccc(N(C)C)cc3)o2)cc1 | 2.6% | 0.7% | 7.6 | 29.5 | . | 16.4%
Cc1occc1-c1nnc(SCC(=O)c2ccc3c(c2)OCCO3)n1CC1CCCO1 (configuration not stated) | 1.8% | -5.6% | 23.3* | 40.0* | 9.0% | -13.8%
S=C(NCCc1ccccc1)N1CCOCC1 | 1.6% | 0.3% | 40.5* | 74.6* | 62.4% | 32.5%
O=C(Nc1cccc(/C=C/c2ccccn2)c1)c1ccc(-n2cncn2)c([N+](=O)[O-])c1 | . | . | . | . | 4.65µM* | 5.22µM*
Cn1c2ccccc2c2nnc(SCCN3CCOCC3)nc21 | 2.0% | 3.1% | 15.9* | 30.1 | -56.6% | 33.4%
Cc1cc2ccccc2n1CCNC(=O)c1ccc(S(=O)(=O)N2CCOCC2)cc1 | 9.7% | -2.9% | -1.6 | 3.3 | 0.0% | 4.15µM*
O=[N+]([O-])c1ccc(NCc2ccccn2)nc1 | 13.1% | 1.9% | 15.9* | 47.4* | 38.8% | 15.1%
N#Cc1ccc(CN2CCC3(CCNCC3)CC2)cc1 | . | 0.0% | . | . | . | .
O=C(/C=C/c1ccco1)N1CCN(S(=O)(=O)/C=C/c2ccccc2)CC1 | ? | -3.1% | 29.6* | 48.7 | ? | ?
CC(C)c1ccc(OCC(=O)NC2=NCCS2)cc1 | . | 0.7% | 68.9* | 98.2* | -25.2% | 344.2%
Cc1cc(C)c2c(c1)[C@@H]1C=CC[C@@H]1[C@H](c1ccc(S(=O)(=O)N3CCOCC3)cc1)N2 | ? | -2.2% | -5.0 | -6.2 | 7.7% | 10.4µM*
O=C(CN1CCOCC1)Nc1nc(-c2ccccc2Cl)cs1 | -1.8% | -8.0% | -1.0 | 0.4 | 0.1% | -9.0%
SMILES | NS1 function inh | Giardia FBPA inh | CHX counter | Shiga toxin inh | Pf growth 96h | Pf growth 48h
CC(C)(C)c1ccc(-c2noc(CCC(=O)Nc3cccnc3)n2)cc1 | 2.7% | -5.1% | -3.2 | 3.6 | 27.2% | -4.2%
O=S(=O)(Cc1ccc(Cl)cc1)Nc1ccc(Cl)cn1 | 9.6% | -4.7% | 11.1 | 25.1* | -7.1% | 26.6%
COc1ccc(C(=O)C[n+]2cccc(C)c2C)cc1[N+](=O)[O-] | -3.1% | 7.7% | 4.9 | 2.4 | 6.2% | 7.38µM*
COc1cc(Cl)c(C)cc1NC(=O)CN1C(=O)C2CCCCC2C1=O (configuration not stated) | . | . | . | . | 25.4% | 3.5%
CCC(=O)NCCc1nc2cc(NC(=O)c3ccccc3OC)ccc2n1C | 0.4% | 0.4% | 43.3* | 25.2 | . | 47.0%
CCOc1ccc2cc(C(=O)c3ccccc3)c(=O)oc2c1 | 3.1% | 6.1% | 33.3* | + | 0.5% | 129.9%

Screening data (PubChem BioAssay)
